Bioassay records from PubChem BioAssay.
Hits are enriched below; roughly 2.9% of the tested compounds scored in any of these assays.
EPAC1 ag val – human EPAC1 agonism, validation; O95398; EPAC1 Rap1b BODIPY-GDP exchange, fluorescence; Potency, µM, most hits filed as activators; 16,000 compounds, 1% hits; AID 1645883; further: nearly all actives have a fitted effect of over 70% in size
EPAC2 antag – validation of human EPAC2 antagonists. Q8WZA2. EPAC2 Rap1B BODIPY-GDP exchange, fluorescence. Potency, µM (doses to about 112 µM), hits mostly inhibitors. 16,000 compounds, 1.7% hits; further: nearly all actives have a fitted effect of over 40% in size
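Fluorescent exchange read-out: 100 nM EPAC2 with 250 nM RAP1B–BODIPY-GDP and 50 uM GDP; BODIPY-GDP release lowers fluorescence. Read at 480/540 nm every 5 min for 30 min at room temperature; normalized to 6.5 mM cAMP.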
Large screens that a line does not name were inactive; ! = not active in a repeat. The call rests on the fitted dose curve; in most records, active means well fitted curve in the direction sought with a large enough effect; inconclusive means small, poorly fitted or top-dose-only effect, or another doubt; inactive means no such curve, though single readings can be large; an effect the other way counts as inactive or inconclusive.

O=S1(=O)CCOC[C@H](CC2CCCCC2)N1Cc1ccccc1F	EPAC2 antag inconclusive
CCCCCCCCCCCC(=O)OC[C@@H](O)C1OC[C@H](O)[C@H]1O (stereo partly drawn)	EPAC2 antag inconclusive
NCCC(=O)[N-][C@@H](Cc1cnc[nH]1)C(=O)O.[Zn]	none
COc1ccc(C(=O)c2ccc(C)cc2)c(O)c1	EPAC2 antag inconclusive
Cc1nc2sccn2c(=O)c1CCN1CCC(=C(c2ccc(F)cc2)c2ccc(F)cc2)CC1	EPAC1 ag val inconclusive, EPAC2 antag 50.1µM!
O=C1NC(=O)/C(=C/c2ccc3nccnc3c2)S1	none
O=c1c(-c2ccc(O)cc2)coc2cc(O)cc(O)c12	none
C[C@@H](O)[C@H]1C(=O)N2C(C(=O)[O-])=C(SC3Cn4cnc[n+]4C3)[C@H](C)[C@H]12 (stereo partly drawn)	none
C1=Cc2ccccc2/C1=C/c1ccc(/C=C2\C=Cc3ccccc32)cc1	EPAC1 ag val inconclusive
Cc1ccc(C(=O)Nc2cccc(-c3nc(CNC(=O)c4ccc5ccccc5n4)c(C)o3)c2)s1	none
c1ccc2c(Cc3c[nH]c4ccccc34)c[nH]c2c1	EPAC1 ag val 100µM, EPAC2 antag inconclusive
CC(=O)N[C@@H](CSC/C=C(\C)CCC=C(C)C)C(=O)O	none
O=C(c1cccc(F)c1)N1CCC2(CC1)CN(c1cccc(-c3ccccc3)c1)C2	EPAC1 ag val 89.1µM, EPAC2 antag inconclusive
COc1cccc(C(=O)NCc2nc(-c3cccc(NC(=O)c4ccoc4C)c3)oc2C)c1OC	none
CCCCCCCC/C=C\CCCCCCCC(=O)N[C@@H](CO)Cc1ccc(O)cc1	EPAC2 antag 20µM
COc1cccc(Nc2ncc3nc(-c4ccc(F)cc4)c(=O)n(CCC#N)c3n2)c1	EPAC1 ag val 112µM
COC(=O)c1c(OCc2ccccn2)cc(=O)n2c1CCN(Cc1ccc3nsnc3c1)CC2	none
CCc1nc(CN2CCOc3ccc(C(O)C4CCCCC4)cc3C2)c(C)[nH]1 (stereo not drawn)	none
C=Cc1c(C)c2cc3nc(cc4[nH]c(cc5nc(cc1[nH]2)C(C)=C5CCC(=O)OC)c(CCC(=O)O)c4C)[C@@]1(C)C3=CC=C(C(=O)OC)[C@H]1C(=O)OC	none
Cc1[nH]c2ccccc2c1/C=C/c1ccnc2ccccc12	EPAC1 ag val inconclusive
O=C([C@@H]1C[C@@H](Sc2nc3ccccc3[nH]2)CN1Cc1ccc(Cl)cc1)N1CCN(c2ccccc2F)CC1	none
O=C(c1csnn1)N1CCC2(CC1)CN(c1cccc(-c3ccccc3)c1)C2	EPAC1 ag val 100µM, EPAC2 antag inconclusive
Cc1cc(C(=O)NCc2nc(-c3cccc(NC(=O)c4cc(C)oc4C)c3)oc2C)nc(C)n1	none
O=C(/C=C/c1ccc(O)cc1)c1ccc(O)cc1O	EPAC2 antag inconclusive
C=C1C[C@]23C[C@@]1(O)CC[C@H]2[C@@]12C=C[C@H](O)[C@@](C)(C(=O)O1)[C@H]2[C@@H]3C(=O)O	EPAC1 ag val 45µM
O=C(NCc1nnc2n1CCN(Cc1cccc(Cl)c1)CC2)c1cccc(F)c1	none
O=C1NC(=O)/C(=C/c2ccc(-c3ccc(F)cc3O)o2)S1	EPAC2 antag 7.94µM
COc1cccc(-c2nc3cc(SC)ccc3cc2CN(C(=O)c2csc(C)n2)C2CC2)c1	EPAC2 antag 15.8µM
COc1ccc(Oc2ncc3nc(-c4cc(F)cc(F)c4)c(=O)n(CCC#N)c3n2)cc1	none
COc1ccc(-c2ccnc(-n3ncc(C(=O)NCc4cccnc4)c3C3CC3)n2)cc1F	none
Cn1cc(CN2CCOc3ccc(C(O)C4CCCCC4)cc3C2)cn1 (stereo not drawn)	EPAC2 antag inconclusive
O=c1c(-c2ccc(F)cc2)nc2cnc(Nc3ccccc3)nc2n1Cc1cccs1	EPAC1 ag val 100µM, EPAC2 antag inconclusive
COc1ccc(Oc2ncc3nc(C)c(=O)n(Cc4cccs4)c3n2)cc1	EPAC1 ag val 112µM, EPAC2 antag inconclusive
